Experiment [1] can be described thus: resazurin metabolic signal in HepG2 cells – cell-based, resazurin fluorescence, 24 h, PK04 Diversity Set, profiling panel (AID 1172). Also: test concentration not given here. To be noted: HepG2 viability, higher = more signal. For orientation: Alamar Blue is a resazurin reagent that responds to reducing activity.
Experiment [2] in a line: budding yeast growth changes without added modifier – OD600, strain BY4716, 24 h, basal condition, primary screen (AID 1173). To be noted: S. cerevisiae BY4716 growth, OD600, 24 h; higher = more signal, called active from +8 up or from −8 down.
Experiment [3] in a line: viability profiling in MM1S myeloma cells – cell-based, resazurin fluorescence, basal, 24 h, PK04 Diversity Set, profiling panel (AID 1174). Also: test concentration not given here. To be noted: higher = more signal, called active from +8 up or from −8 down.
Experiment [4] addresses Dihydroorotate dehydrogenase (quinone), mitochondrial (Plasmodium falciparum (isolate 3D7)) (UniProt Q08210). Description: inhibition of P. falciparum DHODH – biochemical, C-terminal His tag, absorbance 600 nm, primary screen (AID 1175).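 Also: recombinant parasite enzyme with a five histidine tag at its C terminus; test concentration not given here.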 To be noted: PfDHODH enzyme, DCIP absorbance 600 nm; higher = more signal, called active from +8 up or from −8 down.
The nature of experiment [5]: inhibition of PAO1 biofilm formation – strain PAO1, LB-PBS medium, absorbance 600 nm, primary screen (AID 1176). Also: test concentration not given here. The conditions noted are these: P. aeruginosa PAO1 growth/biofilm, A600, 12 h; higher = more signal.
Experiment [6] is described as follows: growth modulation of vineyard yeast isolate – strain RM11-1a, OD600, basal, 24 h, primary screen (AID 1177).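 Also: cultures grown under basal conditions with no added stressor; test concentration not given here.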 To be noted: S. cerevisiae RM11-1a growth, OD600, 24 h; higher = more signal, called active from +8 up or from −8 down.
The nature of experiment [7]: growth of efflux-deficient E. coli DRC39 – strain DRC39, OD650, 24 h, E. coli filamentation inducers, primary screen (AID 1178).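 Also: growth measured as culture turbidity by optical density at 650 nm; test concentration not given here.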 The conditions noted are these: E. coli DRC39 acrAB, higher = more signal, called active from +8 up or from −8 down.
Experiment [8] in a line: growth of efflux-deficient E. coli DRC39 – strain DRC39, OD650, 48 h, E. coli filamentation inducers, primary screen (AID 1179).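 Also: screen aims at cell division blockers that make cells filament.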 To be noted: E. coli DRC39 delta-acrAB growth, higher = more signal, called active from +8 up or from −8 down.
Experiment [9] can be described thus: viability profiling in RPMI8226 myeloma cells – cell-based, resazurin fluorescence, basal, 24 h, PK04 Diversity Set, profiling panel (AID 1180).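 Also: RPMI8826 multiple myeloma cell line at 5000 cells per well; test concentration not given here.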 The conditions noted are these: higher = more signal.
For experiment [10], the target named is E3 ubiquitin-protein ligase XIAP (Homo sapiens) (UniProt P98170). Description: small molecules binding XIAP protein – biophysical, small-molecule microarray, fluorescence 635 nm, primary screen (AID 1181).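 Also: score merges 667 nm emission and signal to noise over triplicate slides.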 The conditions noted are these: higher = more signal.

The source made the active and inactive calls. Unless noted, no rule for the calls is given here.

Sequence of Dihydroorotate dehydrogenase (quinone), mitochondrial (Plasmodium falciparum (isolate 3D7)) (Q08210 whole entry, looked up): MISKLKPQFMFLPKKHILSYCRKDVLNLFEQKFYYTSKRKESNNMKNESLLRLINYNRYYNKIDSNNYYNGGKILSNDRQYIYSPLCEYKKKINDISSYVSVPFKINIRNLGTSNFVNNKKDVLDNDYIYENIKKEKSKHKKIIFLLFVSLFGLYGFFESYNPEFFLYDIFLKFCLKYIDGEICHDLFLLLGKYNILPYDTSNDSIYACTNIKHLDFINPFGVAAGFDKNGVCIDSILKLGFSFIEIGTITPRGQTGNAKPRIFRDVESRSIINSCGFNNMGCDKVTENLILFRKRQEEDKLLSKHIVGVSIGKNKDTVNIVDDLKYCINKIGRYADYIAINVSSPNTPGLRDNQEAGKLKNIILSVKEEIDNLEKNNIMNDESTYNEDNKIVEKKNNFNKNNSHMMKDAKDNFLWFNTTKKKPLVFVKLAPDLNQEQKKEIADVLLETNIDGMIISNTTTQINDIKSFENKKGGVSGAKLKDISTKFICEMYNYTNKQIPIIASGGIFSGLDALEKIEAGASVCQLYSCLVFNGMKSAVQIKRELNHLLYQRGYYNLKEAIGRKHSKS
Sequence of E3 ubiquitin-protein ligase XIAP (Homo sapiens) (P98170 whole entry, looked up): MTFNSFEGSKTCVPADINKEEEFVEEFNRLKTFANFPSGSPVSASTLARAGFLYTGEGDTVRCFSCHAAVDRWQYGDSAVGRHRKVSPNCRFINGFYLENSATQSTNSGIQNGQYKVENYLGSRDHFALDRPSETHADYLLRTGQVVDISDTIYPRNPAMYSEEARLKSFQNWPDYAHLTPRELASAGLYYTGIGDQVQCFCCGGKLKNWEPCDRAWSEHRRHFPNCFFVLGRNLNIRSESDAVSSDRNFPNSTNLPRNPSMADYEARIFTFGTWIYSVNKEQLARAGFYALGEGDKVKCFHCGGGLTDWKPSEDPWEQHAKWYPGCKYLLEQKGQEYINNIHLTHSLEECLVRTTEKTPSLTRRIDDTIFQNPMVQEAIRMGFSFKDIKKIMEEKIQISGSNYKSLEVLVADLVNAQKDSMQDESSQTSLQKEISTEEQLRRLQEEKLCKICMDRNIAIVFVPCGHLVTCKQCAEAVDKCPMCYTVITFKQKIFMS

As for `CCOC(=O)C1=CC[C@@H](c2cccc(Br)c2)N(S(=O)(=O)c2ccc(C)cc2)[C@H]1c1ccc([N+](=O)[O-])cc1`, the z-score in experiment [1] is 0.157; in [2], 0.25 (inactive); in [3], -0.343 (inactive); in experiment [5], 0.449 (inactive); in [6] it was -0.403 (inactive); in experiment [7], -0.837 (inactive). Also, the figures for the z-score in experiment [8] and in experiment [9] were -0.0589 (inactive) and -1.14, respectively. Besides, the composite z-score in experiment [4] was -1.26 (inactive); in experiment [10], -0.27.
Turning to `COCC(=C=CC[C@@H](O)c1ccccc1OCCO)C[C@@H](O)c1ccccn1`, the z-score was -0.415 in experiment [1]; -1.42 (inactive) in experiment [2]; -0.249 (inactive) in experiment [3]; 0.354 (inactive) in [5]; -0.572 (inactive) in experiment [6]; -0.268 (inactive) in experiment [7]. Also, the z-score in experiment [8] was -0.268 (inactive); in experiment [9], -0.348. In addition, the figures for the composite z-score in experiment [4] and in experiment [10] were -10.8 (active) and -0.0541, respectively.
Regarding `C=C[C@@H](O)[C@H]1CC(c2ccccc2)=NO1`, the z-score is 0.0502 in experiment [1]; -2.38 (inactive) in experiment [2]; 0.325 (inactive) in experiment [3]; -0.496 (inactive) in experiment [5]; -0.2 (inactive) in experiment [6]; -0.105 (inactive) in [7]. Besides, the z-score was 0.194 (inactive) in experiment [8] and 1.08 in experiment [9]. Also, the values for the composite z-score in experiment [4] and in [10] were -0.344 (inactive) and -0.0473, respectively.
With `C[N+](C)(C)CCCC[C@@H]1NC(=O)[C@@H]2C[C@H](C(=O)O)[C@H](c3cccc(OCCO)c3)N2C1=O`, the z-score is 0.72 in [1]; -0.219 (inactive) in [2]; 0.838 (inactive) in experiment [3]; -0.351 (inactive) in experiment [5]; -0.126 (inactive) in [6]; 1.13 (inactive) in experiment [7]. Also, the z-score in [8] is 1.36 (inactive); in [9], 0.826. Also, the composite z-score in [4] was 0.284 (inactive); in [10], -0.131.
For the compound `CCCCCCCCCCC(O)C1C=CC2C(=O)NC(=O)C2N1Nc1ccccn1` (stereo not given), the z-score in [1] was -2.19; in [2] it was -10.4 (active); in experiment [3], -2.8 (inactive); in experiment [5], 2.43 (inactive); in experiment [6], -5.05 (inactive); in experiment [7], -2.29 (inactive). For the same compound, the results for the z-score in experiment [8] and in experiment [9] were -3.65 (inactive) and -1.64, respectively. In addition, the figures for the composite z-score in experiment [4] and in [10] were 0.364 (inactive) and 0.0153, respectively.
As for `CCCN1C(=O)[C@@]2(Cc3ccccc3)N=C(c3ccc(OCCCO)cc3)O[C@H]2c2ccccc21`, the z-score is 0.167 in [1]; -2.03 (inactive) in [2]; -1.66 (inactive) in [3]; 1.02 (inactive) in [5]; 0.673 (inactive) in [6]; 0.248 (inactive) in experiment [7]. For the same compound, the figures for the z-score in experiment [8] and in [9] were -0.319 (inactive) and -1.57, respectively. The composite z-score in experiment [4] was -0.319 (inactive); in experiment [10], -0.206.
In the case of `CC1CC/C=C\[C@H]2OC34C=CCN(c5ccc(Cl)cc5)C(=O)[C@H]3N(C(CO)C(C)C)C(=O)[C@]4(C)C2C(=O)O1` (stereo not given in full), the z-score in experiment [1] is -0.328; in experiment [2], -0.432 (inactive); in [3] it was 0.0849 (inactive); in [5], 0.109 (inactive); in experiment [6], -0.245 (inactive); in [7] it was -0.163 (inactive). Moreover, the z-score in [8] was 0.129 (inactive); in experiment [9], 0.399. Also, the composite z-score in [4] is -2.37 (inactive); in experiment [10] it was 0.0808.
Turning to `CCCc1cc2c(n1Cc1ccc(OC)cc1)C(C)C1CN(C(=O)c3ccccc3)C(C)(C(=O)OC)C21` (stereo not given), the z-score in [1] is -1.34; in [2] it was 1.08 (inactive); in experiment [3], -1.69 (inactive); in [5] it was 1.21 (inactive); in [6], 0.864 (inactive); in [7], -1.09 (inactive). Also, the z-score in [8] was -0.395 (inactive); in experiment [9], -1.7. The values for the composite z-score in experiment [4] and in experiment [10] were -0.118 (inactive) and 0.493, respectively.
For the compound `CCN(CC)c1ccc(N2CC=CC34O[C@@H]5/C=C\CCCOC(=O)C5[C@H]3C(=O)N(CCCCCCO)[C@@H]4C2=O)cc1` (stereo not given in full), the z-score in [1] is -0.574; in experiment [2], -1.14 (inactive); in [3] it was 0.93 (inactive); in experiment [5], -0.869 (inactive); in [6], -1.78 (inactive); in experiment [7], 0.318 (inactive). Moreover, the z-score in experiment [8] is 0.901 (inactive); in experiment [9], 0.79. The composite z-score in experiment [4] was -2.09 (inactive); in experiment [10], -0.083.
In the case of `CC(C)(C)OC(=O)CC[C@@]1(C(=O)N2CCCCC2)N=C(c2ccc(OCCCO)cc2)O[C@@H]1c1ccccc1CN=[N+]=[N-]`, the z-score in [1] was 0.613; in experiment [2], 0.0243 (inactive); in experiment [3] it was 0.053 (inactive); in experiment [5], -0.223 (inactive); in [6] it was 0.978 (inactive); in [7], -0.366 (inactive). The z-score in experiment [8] was 0.831 (inactive); in [9] it was 0.0127. Besides, the results for the composite z-score in experiment [4] and in experiment [10] were 0.113 (inactive) and 0.183, respectively.

Source of the values: PubChem BioAssay.
